Laboratory results from the supplement of paper PMC7411054.
Structures can show the parent of a compound that is named as a salt.

Key:
Conditions in all cases: treatment time: 24 h
HepG2-ACTB-RAB5A = experiment: lowest phenotypically active concentration; higher = less potent
How it was run: (§1)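 Two criteria together defined phenotypic activity: deviation and reproducibility. Deviation meant ≥3 of 4 wells beyond the 95th percentile of Euclidean distances in solvent control wells, and reproducibility meant a median replicate Pearson correlation above the 95th percentile of non-replicates. Wells had been treated for 24 h at 0.3, 1, 3 or 9 µM in fifteen gene-edited A549, HepG2 and WPMY1 reporter lines before live imaging.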

HepG2-CANX-COX4 = experiment: as above
How it was run: as §1

HepG2-GM130-SQSTM1 = experiment: as above
How it was run: as §1

HepG2-TUBA1B-RELA = experiment: as above
How it was run: as §1

WPMY1-ACTB-RAB5A [1] = experiment: as above
How it was run: as §1

WPMY1-CANX-COX4 = experiment: as above
How it was run: as §1

WPMY1-GM130-SQSTM1 = experiment: as above
How it was run: as §1

WPMY1-TP53BP1-CLTA = experiment: as above
How it was run: as §1

WPMY1-TUBA1B-RELA = experiment: as above
How it was run: as §1

WPMY1-ACTB-RAB5A [2] = experiment: phenotypically active (imaging signature differs from DMSO and reproducible) at any of 0.3-9 uM (binary (1 = active, 0 = inactive)); higher = active
How it was run: as §1

Structure (SMILES)	lowest phenotypically active concentration (HepG2-ACTB-RAB5A)	lowest phenotypically active concentration (HepG2-CANX-COX4)	lowest phenotypically active concentration (HepG2-GM130-SQSTM1)	lowest phenotypically active concentration (HepG2-TUBA1B-RELA)	lowest phenotypically active concentration (WPMY1-ACTB-RAB5A [1])	lowest phenotypically active concentration (WPMY1-CANX-COX4)	lowest phenotypically active concentration (WPMY1-GM130-SQSTM1)	lowest phenotypically active concentration (WPMY1-TP53BP1-CLTA)	lowest phenotypically active concentration (WPMY1-TUBA1B-RELA)	phenotypically active (WPMY1-ACTB-RAB5A [2])
Cc1cc(Nc2ncc3c(n2)N(C)C(=O)N(c2cc(NC(=O)c4cccc(C(F)(F)F)c4)ccc2C)C3)n(C)n1 [Pluripotin]	≤ 0.3 µM	≤ 0.3 µM	≤ 0.3 µM	≤ 0.3 µM	≤ 0.3 µM	1 µM	≤ 0.3 µM	1 µM	1 µM	1 (active)
Fc1ccccc1CNCc1ccc(-c2ccnc3[nH]ccc23)cc1 [OXA 06 dihydrochloride]	1 µM	1 µM	≤ 0.3 µM	1 µM	1 µM	≤ 0.3 µM	1 µM	9 µM	1 µM	1 (active)
CC(=O)Nc1ccc(C(=O)Nc2ccccc2N)cc1	3 µM	1 µM	1 µM	3 µM	3 µM	3 µM	3 µM	3 µM	9 µM	1 (active)
O=C(Nc1ccc(-c2ccnc(Nc3ccc(N4CCOCC4)cc3)n2)cc1)[C@@H]1CCCN1	3 µM	3 µM	3 µM	3 µM	3 µM	3 µM	3 µM	3 µM	3 µM	1 (active)
CC(=O)O[C@H]1C(=O)[C@@]2(C)[C@H]([C@H](OC(=O)c3ccccc3)[C@]3(O)C[C@H](OC(=O)[C@H](O)[C@@H](NC(=O)c4ccccc4)c4ccccc4)C(C)=C1C3(C)C)[C@]1(OC(C)=O)CO[C@@H]1C[C@@H]2O [paclitaxel]	≤ 0.3 µM	≤ 0.3 µM	≤ 0.3 µM	≤ 0.3 µM	≤ 0.3 µM	9 µM	≤ 0.3 µM	≤ 0.3 µM	≤ 0.3 µM	1 (active)
O=C(c1cccc(Cl)c1F)N1CCN(Cc2cccc(Nc3nccs3)n2)CC1	≤ 0.3 µM	≤ 0.3 µM	≤ 0.3 µM	≤ 0.3 µM	1 µM	9 µM	3 µM	≤ 0.3 µM	1 µM	1 (active)
c1ccc2c(c1)Cc1c(Nc3ccc4c(c3)OCCO4)n[nH]c1-2	3 µM	3 µM	9 µM	3 µM	3 µM	3 µM	3 µM	3 µM	3 µM	1 (active)
Nc1ncnc2c1nc(Cl)n2C1O[C@H](CO)[C@@H](O)[C@H]1O (stereo not given in full) [8-Chloroadenosine]	1 µM	3 µM	1 µM	3 µM	9 µM	3 µM	3 µM	3 µM	3 µM	1 (active)
Cc1ccc(C(=O)N(CCCN)[C@@H](c2nc3cc(Cl)ccc3c(=O)n2Cc2ccccc2)C(C)C)cc1 [Ispinesib]	≤ 0.3 µM	≤ 0.3 µM	≤ 0.3 µM	≤ 0.3 µM	≤ 0.3 µM	3 µM	≤ 0.3 µM	≤ 0.3 µM	≤ 0.3 µM	1 (active)
